Only some compounds are listed: those with a hit (about 3.5% of all), similar ones and a draw of the others.
FBW7 activator – human FBW7 E3 ligase activation, primary screen; 650,000 compounds, 0.13% hits; Q969H0; normalized activity (activation), % at 26.1 µM; AID 1259310; AlphaScreen FBW7–phospho-cyclin E peptide binding, activator screen; in the data active means normalized activity above about 1.9%;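 further: purified mutant Fbw7 with reduced substrate affinity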
TEAD-YAP inh – TEAD-YAP interaction inhibition | HEK-TIYL cells, TEAD-Gal4/YAP UAS-luciferase luminescence | inhibition, % at 9.12 µM | 640,000 compounds, 1.4% hits; in the data active means inhibition above about 32%;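 further: 0% = median of test compound wells and 100% = reference inhibitor wells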
MITF primary – human MITF inhibition, primary screen; O75030; AlphaScreen MITF homodimerization, bead proximity signal; 650,000 compounds, 0.91% hits; inhibition, % at 2.6 µM; in the data active means inhibition above about 50%;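 further: 0% = vehicle wells with protein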
GPR151 activ – human GPR151 activation. Q8TDV0. PathHunter beta-arrestin GPR151 cells, luminescence. activation, % at 11.2 µM. 650,000 compounds, 1% hits; in the data active means activation above about 4.9%;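 further: 0% = median of compound wells and 100% = cells with positive control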
Target sequence (Q8TDV0 whole entry, looked up): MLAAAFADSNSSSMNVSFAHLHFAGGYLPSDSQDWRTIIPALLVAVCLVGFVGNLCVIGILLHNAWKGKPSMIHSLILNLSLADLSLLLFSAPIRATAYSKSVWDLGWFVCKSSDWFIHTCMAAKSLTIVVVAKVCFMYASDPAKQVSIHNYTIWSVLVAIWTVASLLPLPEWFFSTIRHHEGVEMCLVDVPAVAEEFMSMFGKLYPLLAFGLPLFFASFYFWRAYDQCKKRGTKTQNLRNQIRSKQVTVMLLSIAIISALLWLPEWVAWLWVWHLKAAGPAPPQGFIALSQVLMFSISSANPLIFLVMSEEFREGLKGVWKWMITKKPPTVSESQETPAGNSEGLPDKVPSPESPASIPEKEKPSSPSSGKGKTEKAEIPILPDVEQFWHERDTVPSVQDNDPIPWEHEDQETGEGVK
* = called active by the depositor; . = no result given.

SMILES	FBW7 activator	TEAD-YAP inh	MITF primary	GPR151 activ
O=C(Nc1ccc(NC(=O)c2ccccc2F)nc1)c1cccs1	-0.1	-62.9	6.9	0.1
O=C1CCCN1c1ccc(S(=O)(=O)Nc2ccc(Cl)c(Cl)c2)cc1	0.0	45.6*	-3.7	1.2
COc1ccc(C2CC(=O)N(CC(=O)c3ccccc3)c3ccccc3S2)cc1OC (stereo not given)	0.0	75.7*	5.5	1.7
Nc1nc(SCC(=O)Nc2cccc([N+](=O)[O-])c2)sc1C(=O)Nc1nccs1	-0.1	32.4*	5.2	-4.6
COc1cc(C2C(C(=O)OC(C)C)=C(C)NC3=C2C(=O)CC(c2ccc(Cl)cc2)C3)cc(Br)c1O (stereo not given)	0.0	-0.3	-19.6	2.5
CCOC(=O)c1cc2cccc(NS(=O)(=O)c3cccs3)c2[nH]1	0.1	4.1	6.3	-2.2
CCOC(=O)CSc1nn2c(=O)c(C)nnc2s1	-0.1	-4.4	3.0	-0.9
COc1ccccc1-n1nc(C(=O)Nc2cccc(C)n2)c2ccccc2c1=O	-0.1	1.4	4.3	1.4
COCCOC(=O)c1[nH]c2c(c1C)C(=O)CC(c1cccs1)C2 (stereo not given)	0.9	48.9*	15.5	-0.5
CN1CCN(c2ccc(-c3ccc4c(-c5cccc(O)c5)[nH]nc4n3)cn2)CC1	0.1	96.1*	-5.3	-0.2
COC(=O)C1=C(C)Nc2nnnn2C1c1cc(OC)c(OC)c(OC)c1 (stereo not given)	0.0	50.9*	6.3	0.6
CCCCCC1CCC(c2ccc(-c3noc(-c4ccc(Br)cc4)n3)cc2)CC1 (stereo not given)	0.0	4.5	3.1	-0.4
COc1ccc(/C=C2\C=C(c3ccccc3)N(c3ccc(O)cc3)C2=O)cc1	-0.5	49.3*	11.3	1.8
COCCNc1ncnc2scc(-c3ccccc3)c12	-0.1	36.2*	-9.2	1.2
CCc1ccccc1NC(=O)CCCC(=O)OCC(=O)c1ccc(OC)cc1	-0.3	-3.3	2.7	1.2
COc1cccc(-c2nc3nc(C)c(CCC(=O)O)c(C)n3n2)c1	-0.1	48.5*	0.6	-0.2
CCOc1ccc(NC(=O)c2ccc(C(C)(C)C)cc2)cc1	-0.1	-28.6	-12.6	-0.5
c1cn(-c2ccc(Nc3nccc(Nc4ccc(N5CCOCC5)cc4)n3)cc2)cn1	-0.2	50.0*	21.1	3.9
COC(=O)CNc1cccc([N+](=O)[O-])c1	0.3	10.5	5.5	0.4
CCC/C=N/NC(=O)c1cccc(O)c1	-0.1	33.9*	9.4	-1.9
O=C(c1cc(-c2cccc(O)c2)on1)N1CCCCC1	0.1	67.1*	16.5	-2.7
COc1cc(C2C3=C(CC(C)(C)CC3=O)Nc3c2ccc2ccccc32)cc(Br)c1O (stereo not given)	0.0	59.5*	-2.7	1.4
COc1ccc(N(CC(=O)N2CCCCC2)S(=O)(=O)c2ccc(OC)c(OC)c2)cc1	-0.1	-3.8	-4.3	0.3
O=C(Oc1ccc2c(=O)c(-c3ccccc3)coc2c1)N1CCOCC1	-0.1	-16.6	-3.9	0.0
O=C(CN1C(=O)COc2cc(S(=O)(=O)N3CCCCC3)ccc21)NC1CCCCCC1	-0.1	6.0	7.5	0.5
SMILES	FBW7 activator	TEAD-YAP inh	MITF primary	GPR151 activ
COCc1cc(C)nc2sc(C(=O)c3ccccc3)c(N)c12	0.9	1.1	3.5	-1.9
Cc1nc2c(C(=O)NCc3ccccc3)cnn2c(C)c1Cc1cccc(Br)c1	-0.1	6.7	0.2	2.9
O=C(N/N=C/c1cc(Br)ccc1O)c1ccc(O)cc1O	-0.8	72.0*	22.4	0.1
CCC(=O)Nc1ccc(C2=NNC(=NCCN3CCOCC3)SC2)cc1	-0.1	-6.3	-2.1	-0.4
O=c1cc(-c2ccccc2)oc2c(O)c(O)ccc12	0.2	42.6*	11.4	-0.8
O=C1CCCN1c1ccc(NS(=O)(=O)c2ccc(F)cc2)cc1	0.0	31.2	9.0	-0.8
Oc1ccc(/C=N/N2CCN(Cc3ccccc3)CC2)cc1O	-0.1	4.6	34.7	0.2
Cc1cnc(Nc2ccncc2)nc1Nc1ccc(N2CCOCC2)cc1	-0.3	39.6*	-3.6	-1.1
CC(C)n1cnc2c(NCc3nc4ccccc4[nH]3)nc(Nc3ccncn3)nc21	-0.1	86.2*	-8.1	3.4
O=C(ON1C(=O)c2cccc3cccc(c23)C1=O)c1ccco1	-0.2	2.2	0.3	0.3
O=C(NCCc1nc(-c2ccccc2)cs1)c1cccc(C(=O)NCCc2nc(-c3ccccc3)cs2)c1	-0.1	47.9*	-3.3	0.8
CCCCOc1ccc(NC(=O)CSc2nc3ccc(NC(=O)c4cccc5ccccc45)cc3s2)cc1	0.1	9.7	7.4	-0.2
COc1ccc(C(=O)NNc2cc(C)nc3c(C)cccc23)cc1	0.1	10.0	13.3	-0.7
CC(C)c1ccc(CNC(=O)C(=O)NCc2cccnc2)cc1	-0.1	47.1*	-12.0	-0.1
CN1C=C/C(=C/c2cccc[n+]2C)c2ccccc21	-0.1	13.1	-5.6	-0.2
c1ccc(C2=NNC(c3ccccc3)=NN2)cc1	0.0	41.8*	4.8	-6.5
c1cc(-c2nc3ccc(Nc4nccc(-c5cncc(N6CCOCC6)c5)n4)cc3o2)ccn1	0.0	-2.9	3.5	1.7
Nc1nc2cc3sc(N)nc3cc2s1	0.0	-11.3	-3.9	-0.3
COc1ccc(CCNC(=O)c2cccc(NCCN3CCOCC3)n2)cc1	-0.1	3.8	-4.0	-0.6
COc1cccc(C2=CC(c3ccc(OC)cc3OC)n3nnnc3N2)c1 (stereo not given)	-0.2	47.9*	1.8	2.8
COc1ccc(-c2cncc3ccc(C(=O)NCc4ccccc4OC)nc23)cc1	-0.1	49.6*	12.2	0.1
Cc1cc(NCCN)nc(SCc2c(Cl)cccc2Cl)n1	-0.1	2.0	-4.8	0.6
Cc1nn(-c2ccccc2)c(N2CCCCC2)c1/C=N/Nc1ccccn1	-0.1	60.9*	7.0	-1.0
c1ccc(CNc2nc(Nc3ccc4ncccc4c3)nc3c2ncn3-c2ccsc2)cc1	-0.1	12.0	2.3	-1.9
COc1ccc(OC)c(Cn2c(O)c(/C=C3\C=CC=N3)c(=O)[nH]c2=O)c1	-0.3	40.2*	5.9	2.1
SMILES	FBW7 activator	TEAD-YAP inh	MITF primary	GPR151 activ
c1ccc(CN2CCC(NCc3ccc(N4CCOCC4)cc3)CC2)cc1	-0.1	-6.3	68.1*	1.2
COc1cccc(NC(=O)c2ccc(NC(C)=O)cc2)c1	0.5	-23.1	11.1	1.4
O=C(c1ccc(N2CCCCC2)c([N+](=O)[O-])c1)N1CCOCC1	0.0	-10.3	2.0	0.1
COc1cccc(CSc2nncn3c2cc2occc23)c1	0.4	-2.0	13.6	-0.7
Cc1occc1C(=O)N/N=C/c1cc(Br)ccc1O	-0.1	47.2*	17.7	-4.5
Cc1cc(C(=O)N=c2sc3cc4c(cc3n2C)OCCO4)nn1C	-0.1	37.8*	5.7	-3.7

Screening results deposited in PubChem BioAssay by The Scripps Research Institute Molecular Screening Center.
